Structures can show the parent of a compound that is named as a salt.
Experiments:
U-2932 [1] = experiment: growth inhibition by drug alone (1 - RLU/untreated control) (fraction); higher = stronger inhibition; conditions: 177Lu-lilotomab satetraxetan 0 ug/ml
Outline: (§1)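 Growth inhibition was calculated from RealTime-Glo RLU against untreated no-drug wells. Values equal 1 − RLU/mean of 48 untreated no-drug wells per plate, read daily from day 3 after 1 h at 37°C. RIVA and U-2932 cells, with or without 18 h pretreatment by a radiolabelled anti-CD37 antibody conjugate (~600 MBq/mg; 0.5 µg/ml RIVA, 1 µg/ml U-2932), were washed and plated at 3,000 cells/well on compound-printed plates at 10/100 nM (RIVA) or 10/1,000 nM (U-2932).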

RIVA [2] = experiment: as above; conditions: 177Lu-lilotomab satetraxetan 0 ug/ml
Outline: as §1

U-2932 [3] = experiment: growth inhibition by drug plus 177Lu-lilotomab satetraxetan (1 - RLU/untreated control) (fraction); higher = stronger inhibition; conditions: 177Lu-lilotomab satetraxetan 1 ug/ml
Outline: as §1

RIVA [4] = experiment: as above; conditions: 177Lu-lilotomab satetraxetan 0.5 ug/ml
Outline: as §1

Row | Structure (SMILES) | growth inhibition by drug alone (U-2932 [1]; 10 nM, time (day): 3) | growth inhibition by drug alone (U-2932 [1]; 10 nM, time (day): 4) | growth inhibition by drug alone (U-2932 [1]; 10 nM, time (day): 5) | growth inhibition by drug alone (U-2932 [1]; 10 nM, time (day): 6) | growth inhibition by drug alone (U-2932 [1]; 1000 nM, time (day): 3) | growth inhibition by drug alone (U-2932 [1]; 1000 nM, time (day): 4) | growth inhibition by drug alone (U-2932 [1]; 1000 nM, time (day): 5) | growth inhibition by drug alone (U-2932 [1]; 1000 nM, time (day): 6) | growth inhibition by drug alone (RIVA [2]; 10 nM, time (day): 3) | growth inhibition by drug alone (RIVA [2]; 10 nM, time (day): 4) | growth inhibition by drug alone (RIVA [2]; 10 nM, time (day): 5) | growth inhibition by drug alone (RIVA [2]; 10 nM, time (day): 6) | growth inhibition by drug alone (RIVA [2]; 100 nM, time (day): 3) | growth inhibition by drug alone (RIVA [2]; 100 nM, time (day): 4) | growth inhibition by drug alone (RIVA [2]; 100 nM, time (day): 5) | growth inhibition by drug alone (RIVA [2]; 100 nM, time (day): 6) | growth inhibition by drug plus 177Lu-lilotomab satetraxetan (U-2932 [3]; 10 nM, time (day): 3) | growth inhibition by drug plus 177Lu-lilotomab satetraxetan (U-2932 [3]; 10 nM, time (day): 4) | growth inhibition by drug plus 177Lu-lilotomab satetraxetan (U-2932 [3]; 10 nM, time (day): 5) | growth inhibition by drug plus 177Lu-lilotomab satetraxetan (U-2932 [3]; 10 nM, time (day): 6) | growth inhibition by drug plus 177Lu-lilotomab satetraxetan (U-2932 [3]; 1000 nM, time (day): 3) | growth inhibition by drug plus 177Lu-lilotomab satetraxetan (U-2932 [3]; 1000 nM, time (day): 4) | growth inhibition by drug plus 177Lu-lilotomab satetraxetan (U-2932 [3]; 1000 nM, time (day): 5) | growth inhibition by drug plus 177Lu-lilotomab satetraxetan (U-2932 [3]; 1000 nM, time (day): 6) | growth inhibition by drug plus 177Lu-lilotomab satetraxetan (RIVA [4]; 10 nM, time (day): 3) | growth inhibition by drug plus 177Lu-lilotomab satetraxetan (RIVA [4]; 10 nM, time (day): 4) | growth inhibition by drug plus 177Lu-lilotomab satetraxetan (RIVA [4]; 10 nM, time (day): 5) | growth inhibition by drug plus 177Lu-lilotomab satetraxetan (RIVA [4]; 10 nM, time (day): 6) | growth inhibition by drug plus 177Lu-lilotomab satetraxetan (RIVA [4]; 100 nM, time (day): 3) | growth inhibition by drug plus 177Lu-lilotomab satetraxetan (RIVA [4]; 100 nM, time (day): 4) | growth inhibition by drug plus 177Lu-lilotomab satetraxetan (RIVA [4]; 100 nM, time (day): 5) | growth inhibition by drug plus 177Lu-lilotomab satetraxetan (RIVA [4]; 100 nM, time (day): 6)
1 | CCCS(=O)(=O)Nc1ccc(F)c(C(=O)c2c[nH]c3ncc(-c4ccc(Cl)cc4)cc23)c1F [Vemurafenib (PLX4032)] | 0.026 | -4.15e-06 | -0.0629 | -0.147 | -0.152 | -0.0928 | -0.16 | -0.291 | -0.0219 | -0.0744 | -0.165 | -0.55 | -0.231 | -0.206 | -0.219 | -0.345 | -0.0121 | 0.00305 | 0.0511 | 0.0873 | -0.143 | -0.047 | -0.0561 | 0.06 | 0.42 | 0.546 | 0.561 | 0.576 | 0.432 | 0.531 | 0.539 | 0.524
2 | N#CC(c1ccnc(NCCc2cccnc2)n1)c1nc2ccccc2s1 (centres undefined) [JNK Inhibitor V] | -0.0956 | -0.056 | -0.0395 | 0.0624 | -0.154 | -0.122 | -0.116 | -0.143 | -0.285 | -0.269 | -0.297 | -0.462 | -0.33 | -0.412 | -0.338 | -0.441 | -0.113 | -0.0825 | -0.0367 | 0.103 | -0.0869 | -0.00408 | 0.0113 | 0.0923 | 0.255 | 0.419 | 0.467 | 0.481 | 0.265 | 0.376 | 0.381 | 0.353
3 | CCN(CC)CCNC(=O)c1c(C)[nH]c(/C=C2\C(=O)Nc3ccc(F)cc32)c1C [Sunitinib Malate (Sutent)] | 0.0107 | 0.0161 | -0.0625 | -0.274 | -0.0117 | -0.00484 | -0.0741 | -0.207 | -0.117 | -0.163 | -0.216 | -0.511 | -0.295 | -0.315 | -0.325 | -0.492 | -0.0903 | -0.0528 | -0.026 | 0.0273 | -0.0792 | -0.017 | -0.0458 | -0.033 | 0.291 | 0.452 | 0.477 | 0.49 | 0.257 | 0.374 | 0.387 | 0.364
4 | CCN(CC)CCCC(C)Nc1nc(C)cc(Nc2ccc3nc(C)cc(N)c3c2)n1 (centres undefined) | 0.0927 | 0.0716 | -0.114 | -0.134 | 0.0662 | 0.0733 | -0.022 | -0.107 | -0.0541 | -0.0225 | -0.0658 | -0.279 | -0.31 | -0.199 | -0.249 | -0.391 | 0.0413 | 0.106 | 0.161 | 0.181 | 0.092 | 0.11 | 0.165 | 0.255 | 0.572 | 0.606 | 0.627 | 0.625 | 0.489 | 0.538 | 0.548 | 0.545
5 | Cc1ccc(-n2nc(C(C)(C)C)cc2NC(=O)Nc2ccc(OCCN3CCOCC3)c3ccccc23)cc1 [BIRB 796 (Doramapimod)] | 0.238 | 0.206 | 0.0293 | 0.0019 | 0.274 | 0.272 | 0.208 | 0.2 | 0.117 | 0.131 | 0.0641 | -0.0577 | -0.00598 | 0.0829 | 0.0349 | -0.0954 | 0.173 | 0.182 | 0.252 | 0.301 | 0.273 | 0.29 | 0.32 | 0.408 | 0.669 | 0.691 | 0.702 | 0.711 | 0.407 | 0.527 | 0.521 | 0.528
6 | O=C(c1ccc(OCCN2CCCCC2)cc1)c1c(-c2ccc(O)cc2)sc2cc(O)ccc12 [Evista (Raloxifene Hydrochloride)] | 0.0697 | 0.04 | -0.0859 | -0.131 | -0.0629 | -0.0257 | -0.102 | -0.132 | 0.0573 | -0.0405 | -0.151 | -0.472 | -0.0542 | -0.0819 | -0.167 | -0.432 | -0.0103 | 0.0219 | 0.0239 | 0.0818 | -0.103 | 0.0136 | -0.0473 | -0.104 | 0.368 | 0.48 | 0.511 | 0.525 | 0.425 | 0.482 | 0.477 | 0.447
7 | Cc1ccc(F)c(NC(=O)Nc2ccc(-c3cccc4[nH]nc(N)c34)cc2)c1 [Linifanib (ABT-869)] | 0.0297 | 0.0175 | -0.00657 | 0.043 | 0.133 | 0.146 | 0.103 | 0.0811 | -0.11 | -0.109 | -0.157 | -0.289 | 0.0372 | 0.000859 | -0.0495 | -0.102 | 0.0166 | 0.0206 | 0.0473 | 0.197 | 0.0768 | 0.108 | 0.147 | 0.253 | 0.454 | 0.546 | 0.574 | 0.585 | 0.515 | 0.54 | 0.546 | 0.517

Source: the supplement of paper PMC6897291
